# Records with an inconclusive call do not appear. Where a call stands in place of a potency, no number is given. Unmarked numbers belong to inactive results. Activity calls are given as the source filed them. The call rests on the fitted dose curve.
# Molecular target: Progesterone receptor (Homo sapiens) (UniProt P06401)
# Assay: qHTS assay to identify small molecule agonists of the progesterone receptor (PR) signaling pathway (AID 1346784); further: nearly all actives have a fitted effect of over 30% in size
# Conditions: PR-UAS-bla HEK293T, beta-lactamase FRET ratio, 16 h; series mostly up to 92.4 µM
# Source text: U.S. Tox21 Program National Center for Advancing Translational Sciences [NCATS] NIH Chemical Genomics Center [NCGC] U.S. Environmental Protection Agency [EPA] National Institutes of Environmental Health Sciences [NIEHS] National Toxicology Program [NTP] U.S. Food and Drug Administration [FDA] […] Endocrine disrupting chemicals (EDCs) and their interactions with steroid hormone receptors like PR causes disruption of normal endocrine function. To identify the compounds that activate PR signaling, a PR-UAS-bla GripTite cell line i.e. PR-UAS-bla HEK 293T (Invitrogen, Carlsbad, CA, USA) containing a beta-lactamase reporter gene under the control of an Upstream Activator Sequence (UAS) was used to screen Tox21 10K compound library.
# Tox21 Assay Protocol Summary: PR-UAS-bla HEK 293T cells were dispensed at 3,000 cells/5 uL of assay medium containing 2% charcoal stripped FBS per well into black wall/clear-bottom 1536-well plates using a Multidrop Combi (ThermoFisher Scientific, Waltham, MA) dispenser. After the assay plates were incubated at a 37C and 5% CO2 for 6hr, 23 nL of compounds dissolved in DMSO, positive controls or DMSO only was transferred to the assay plate by a Pintool station (Kalypsys, San Diego, CA). The plates were incubated at 37C and 5% CO2 for 16hr. Then 1 uL of LiveBLAzer B/G FRET substrate was added using a BioRAPTR FRD (Flying Reagent Dispenser, Aurora Discovery, San Diego, CA). After the plates were incubated at room temperature for 2 hours, fluorescence intensity was measured by an Envision plate reader (PerkinElmer, Shelton, CT).
# Progesterone receptor (Homo sapiens), sequence (P06401 whole entry, looked up): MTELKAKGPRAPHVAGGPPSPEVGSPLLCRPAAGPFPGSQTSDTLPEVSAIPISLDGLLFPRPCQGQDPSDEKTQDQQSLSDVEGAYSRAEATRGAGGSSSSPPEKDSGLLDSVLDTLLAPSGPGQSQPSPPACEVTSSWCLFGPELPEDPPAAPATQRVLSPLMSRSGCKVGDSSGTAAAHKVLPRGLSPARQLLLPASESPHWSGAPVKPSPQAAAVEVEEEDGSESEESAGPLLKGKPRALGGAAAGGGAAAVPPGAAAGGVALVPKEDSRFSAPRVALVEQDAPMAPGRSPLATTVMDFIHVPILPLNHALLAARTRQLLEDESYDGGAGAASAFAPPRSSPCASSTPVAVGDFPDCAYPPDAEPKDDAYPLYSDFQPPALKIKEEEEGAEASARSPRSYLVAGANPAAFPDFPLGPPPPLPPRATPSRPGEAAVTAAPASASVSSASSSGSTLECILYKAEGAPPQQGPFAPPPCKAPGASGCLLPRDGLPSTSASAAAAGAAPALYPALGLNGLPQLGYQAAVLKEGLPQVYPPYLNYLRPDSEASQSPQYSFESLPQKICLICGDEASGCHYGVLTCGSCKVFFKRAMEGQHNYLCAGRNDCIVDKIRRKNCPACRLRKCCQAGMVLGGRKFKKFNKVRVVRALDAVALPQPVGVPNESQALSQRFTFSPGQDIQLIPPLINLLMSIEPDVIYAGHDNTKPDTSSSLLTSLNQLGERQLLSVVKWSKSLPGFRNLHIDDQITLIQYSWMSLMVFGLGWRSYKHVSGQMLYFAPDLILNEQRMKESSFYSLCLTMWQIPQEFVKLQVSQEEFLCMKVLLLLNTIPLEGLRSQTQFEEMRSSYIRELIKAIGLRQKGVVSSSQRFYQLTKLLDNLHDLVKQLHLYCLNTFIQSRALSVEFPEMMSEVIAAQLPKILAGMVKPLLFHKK
Structure (SMILES),Potency,activation
CCC1Nc2cc(Cl)c(S(N)(=O)=O)cc2S(=O)(=O)N1 (stereo not given),inactive,
CCc1nccnc1C,inactive,
CCCCC(CC)CNC(=O)CC(C)OC(=O)CCC(=O)O (stereo not given),inactive,
Cc1ccccc1N1CCN(CCc2nnc3n2CCCC3)CC1,inactive,
CC(=O)c1ccc(OCC(=O)N2CCCCC2)cc1,inactive,
CCCCCCCCC(=O)OCC,inactive,
CCC(=O)OCCC(C)CCC=C(C)C (stereo not given),inactive,
CCCCCC1CCCC(=O)O1 (stereo not given),inactive,
CN(C1CCCCC1)S(=O)(=O)c1ccccc1N,inactive,
C[C@H](CCC(=O)NCC(=O)O)[C@H]1CC[C@H]2[C@@H]3[C@H](O)C[C@@H]4C[C@H](O)CC[C@]4(C)[C@H]3C[C@H](O)[C@]12C,inactive,
O=P(O)(O)OCC(O)CO (stereo not given),inactive,
CC1=CC[C@H](CC=O)C1(C)C,inactive,
Cc1cccc(C(=O)O)c1[N+](=O)[O-],inactive,
CC(C)CCO,inactive,
O=C(CN1CCN(Cc2ccc3c(c2)OCO3)CC1)N1c2ccccc2Sc2ccccc21,inactive,
Cc1oc(=O)oc1CN1CCN(c2cc3c(cc2F)c(=O)c(C(=O)O)c2n3C(C)S2)CC1 (stereo not given),inactive,
Nc1nc(=O)n([C@@H]2O[C@H](CO)[C@@H](O)[C@@H]2F)cc1I,inactive,
CCCCCCCCCCCCOC(C)=O,inactive,
FC(F)(F)/C(=N\OCC1OCCO1)c1ccc(Cl)cc1,inactive,
CC(C)COC(=O)CC(C(=O)OCC(C)C)S(=O)(=O)O (stereo not given),inactive,

Structure (SMILES),Potency,activation
CC(C)CCC(=O)CCC(C)C,inactive,
CC(=O)OC(C)(C)Cc1ccccc1,inactive,
Nc1cc(Cl)cc(S(=O)(=O)O)c1O,inactive,
O=C(O)/C=C/c1ccccc1,inactive,
CCCCCCCCCCCCCC(=O)OC,inactive,
C=CCOc1cc(Cl)ccc1C(=O)NCCN(CC)CC,inactive,
CCCC(C)CC (stereo not given),inactive,
CCCCC(C)C(=O)O (stereo not given),inactive,
C=CCCCCCCCCCCC,,-0.805% [at 8.39 µM]
CCC(C)(C)C1CCC(=O)CC1,inactive,
CCOC(=O)CCc1ccccc1,inactive,
O=C(O)CCNC(=O)c1ccccc1,inactive,
Nc1c(NC/C=C\COc2cc(CN3CCCCC3)ccn2)c(=O)c1=O,,1.78% [at 19 µM]
NC(=O)C1(N2CCCCC2)CCN(CCCC(=O)c2ccc(F)cc2)CC1,inactive,
CC(C)C(=O)c1ccccc1,inactive,
Cc1ccc(S(=O)(=O)NC(=O)NC2CCCCCCC2)cc1,inactive,
O=CN1CCOCC1,inactive,
O=C(O)c1ccc(OCCN2CCCCC2)cc1,inactive,
CC(=O)OC(C)c1ccccc1 (stereo not given),inactive,
FC(F)(F)c1ccc(Cl)cc1Cl,inactive,
